The structures appear in SMILES notation. Results filed as inconclusive are left out. Calls of active or inactive are those of the source. How the source made its calls: active means hit-call score of the fitted dose curve at least 0.9, where 1 is the maximum; inconclusive means response in the unintended direction; inactive means score below 0.9.

For 14 compounds, outcome and AC50 results are on record in PubChem BioAssay (EPA / NIEHS).

Test [1] concerns the target Oxysterols receptor LXR-alpha (Homo sapiens) (UniProt Q13133). Put plainly: ATG_LXRa_TRANS: Attagene TRANS-FACTORIAL HepG2 Assay for human Liver X Receptor alpha (LXRa) (AID 2282980). The settings on record: HepG2 Attagene TRANS reporter, LXRa transactivation. In short, it runs like this:
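HepG2 cells transiently transfected with GAL4-UAS reporter units for chimeric NR-Gal4 proteins, exposed to chemicals for 24 h. Reporter mRNA quantified by RT-PCR and capillary electrophoresis; gain of signal fitted relative to DMSO.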

Test [2] concerns the target Oxysterols receptor LXR-beta (Homo sapiens) (UniProt P55055). Put plainly: ATG_LXRb_TRANS: Attagene TRANS-FACTORIAL HepG2 Assay for human Liver X Receptor beta (LXRb) (AID 2282981). The note with it: HepG2 Attagene TRANS GAL4-LXRb reporter, mRNA. The method, boiled down:
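After 24 h of chemical treatment, transfected HepG2 cells yield total RNA; reporter cDNA is PCR-amplified, FAM-labelled, HpaI-cut and run on capillary electrophoresis. Signal reflects chimeric LXRb-Gal4 activity on GAL4-UAS reporters.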

Test [3] has as its target Estrogen receptor beta (Homo sapiens) (UniProt Q92731). Put plainly: OT_ER_ERbERb_0480: Odyssey Thera (OT) 8-hour HEK293T Protein-Complementation Assay for Estrogen Receptor-beta/-beta Homodimer (AID 2283357).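 Further: active means signal gain over DMSO baseline.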 The method, boiled down:
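ER-beta LBD homodimer PCA stably expressed in HEK293T; 8 h compound exposure, then formaldehyde fixation and Draq5 staining. Gain in nuclear/cytoplasmic fluorescence intensity versus DMSO vehicle, read on laser scanning cytometer.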

Test [4] concerns the target human Dopamine Transporter (DAT), SLC6A3 (gene 6531) (UniProt Q01959). Put plainly: NVS_TR_hDAT: NovaScreen (NVS) Transporter Assay for human Dopamine Transporter (DAT) (AID 2283374).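 Further: activity means loss of bound radioligand signal relative to DMSO.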 In short, it runs like this: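 Duplicate single-point screening at 25 uM preceded concentration-series follow-up of actives. Binding was measured by competitive displacement of a radioligand from DAT protein, filter-counted by scintillation 1 h after dosing. Decrease relative to DMSO taken as activity.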

Test [5] has as its target Estrogen receptor beta (Homo sapiens) (UniProt Q92731). Put plainly: OT_ER_ERbERb_1440: Odyssey Thera (OT) 24-hour HEK293T Protein-Complementation Assay for Estrogen Receptor-beta/-beta Homodimer (AID 2283380).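 Further: scored as signal increase over DMSO baseline for both agonists and antagonists.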 The method, boiled down:
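Fluorescence increase, nuclear for agonists or whole-cell for antagonists, relative to DMSO vehicle, quantified by laser scanning cytometer after fixation and Draq5 staining. Readout from 24 h treatment of HEK293T cells carrying complementation-paired ER beta LBD (aa 310-547).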

The target in test [6] is Retinoic acid receptor RXR-alpha (Homo sapiens) (UniProt P19793). Put plainly: OT_NURR1_NURR1RXRa_0480: Odyssey Thera (OT) 8-hour HEK293T Protein Complementation Assay for Nurr1/retinoid X receptor (RXR) (AID 2283385). The method, boiled down: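 Read-out: fluorescence from protein-fragment complementation between Nurr1 and RXRα in human HEK293T cells, 8 h after dosing. DMSO served as negative control; increased signal counted as activity.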

Test [7] shares this target. Briefly: OT_NURR1_NURR1RXRa_1440: Odyssey Thera (OT) 24-hour HEK293T Protein Complementation Assay for Nurr1/retinoid X receptor (RXR) (AID 2283386). The method, boiled down:
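Fluorescence PCA read-out; HEK293T; 24 h post-dose; bait/prey fused to reporter fragments; gain-of-signal fit vs DMSO negative control.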

Test [8] concerns the target Peroxisome proliferator-activated receptor gamma (Homo sapiens) (UniProt P37231). Briefly: OT_PPARg_PPARgSRC1_0480: Odyssey Thera (OT) 8-hour Protein-Complementation Assay for Peroxisome Proliferator-activated Receptor Gamma / SRC-1 Co-activator (AID 2283387). The method, boiled down:
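Read-out: 488 nm N/C fluorescence ratio from complemented Venus YFP fragments, ≥350 cells per image, gain-of-signal fitted against DMSO baseline. Fusions of PPARg/SRC-1 with IFP1/IFP2 expressed transiently in HEK293T; compounds applied 8 h.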

Test [9] shares this target. Briefly: OT_PPARg_PPARgSRC1_1440: Odyssey Thera (OT) 24-hour Protein-Complementation Assay for Peroxisome Proliferator-activated Receptor Gamma/ SRC-1 Co-activator (AID 2283388). In short, it runs like this:
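HEK293T transiently transfected with PPARg/SRC-1 split-Venus YFP fusions 48 h before dosing, then treated 24 h at 37C. Fixed cells imaged; nuclear/cytoplasmic 488 nm fluorescence ratio, gain of signal versus DMSO.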

A short description of test [10]: ACEA_AR_agonist_AUC_viability: ACEA Biosciences xCELLigence Real-Time Cell Analysis on Androgen Receptor Agonism for Viability (AID 2283775). The method, boiled down:
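Viability endpoint from xCELLigence impedance in 22Rv1 prostate cells at 80 h. Eight-point series, 100 uM maximum final.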

Test [11] is described as follows: ACEA_AR_antagonist_AUC_viability: ACEA Biosciences xCELLigence Real-Time Cell Analysis on Androgen Receptor Antagonism for Viability (AID 2283776).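 Further: 22Rv1 human prostate cancer cells growing on impedance electrode plates; area under impedance growth curve at 80 h after dosing as viability; hits lower the growth signal relative to DMSO meaning cytotoxicity.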 The method, boiled down: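 Real-time electrical impedance tracks 22Rv1 proliferation after continuous compound exposure (top 100 uM final, 1:4 steps, 8 concentrations). The 80 h area-under-curve serves as the cytotoxicity readout relative to DMSO.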

Test [12] in a line: CCTE_Harrill_HTTr_CellCount_MCF7: CCTE's Cell Proliferation Assessment for the High-Throughput Transcriptomics (HTTr) Platform, Harrill Lab (AID 2284012).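 Further: count of Hoechst-stained nuclei per well by high-content imaging in MCF-7 cells; cells exposed to compound for six hours; intended direction is loss of nuclei count meaning fewer cells.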 The method, boiled down:
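Readout: Hoechst nuclear count by high-content imaging. MCF-7, 8-point dilution series, 6 h exposure. Bidirectional fit vs DMSO baseline.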

A short description of test [13]: ATG_GAL4_TRANS: Attagene TRANS-FACTORIAL HepG2 Assay for GAL4 (Internal Marker) (AID 2282976). The settings on record: HepG2 Attagene TRANS GAL4 internal marker reporter. The method, boiled down:
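Background-control readout: GAL4-UAS reporter transcript in transiently transfected HepG2 cells after 24 h compound exposure. Measured by RT-PCR, 6-FAM primer extension, HpaI digest and capillary electrophoresis; gain-of-signal fit versus DMSO.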

Test [14] has as its target human Peroxisome Proliferator-activated Receptor alpha (PPARa), PPARA (gene 5465) (UniProt Q07869). Briefly: ATG_PPARa_TRANS: Attagene TRANS-FACTORIAL HepG2 Assay for human Peroxisome Proliferator-activated Receptor alpha (PPARa) (AID 2283001). In short, it runs like this:
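Transfected HepG2 cells treated with test chemical for 24 h. RNA isolated, reverse-transcribed with oligo(dT), PCR-amplified, FAM-labelled and HpaI-digested. Fragments sized by capillary electrophoresis; gain-of-signal fit relative to DMSO.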

Test [15] addresses human Retinoic Acid Receptor gamma (RARg), RARG (gene 5916) (UniProt P13631). Put plainly: ATG_RARg_TRANS: Attagene TRANS-FACTORIAL HepG2 Assay for human Retinoic Acid Receptor gamma (RARg) (AID 2283009). In short, it runs like this: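 Readout: reporter transcript levels via RT-PCR, 6-FAM primer-extension labelling, HpaI digestion and capillary electrophoresis. Cells: HepG2 carrying transfected RARg-GAL4 chimera plus UAS reporter set. Dosing 24 h; DMSO negative control.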

The target in test [16] is human Peripheral-type Benzodiazepine Receptor (PBR), TSPO (gene 706) (UniProt P30536). Put plainly: NVS_MP_hPBR: NovaScreen (NVS) Membrane Protein Assay for human Peripheral-type Benzodiazepine Receptor (PBR) (AID 2283331).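 Further: hits reduce radioligand binding relative to DMSO baseline.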 In short, it runs like this:
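Cell-free binding to human colonic membrane preparations measured by filter-based scintillation counting after 1 h. Compounds first run at 25 uM in duplicate, then concentration series for actives; signal loss against DMSO baseline.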

Test [17] concerns the target human Phosphodiesterase 10 (PDE10), PDE10A (gene 10846) (UniProt Q9Y233). Put plainly: NVS_ENZ_hPDE10: NovaScreen (NVS) Enzymatic Assay for human Phosphodiesterase 10 (PDE10) (AID 2283195). The method, boiled down:
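Fluorescence readout after mobility-shift separation of substrate and product, 1 h reaction with recombinant human enzyme. Single-concentration duplicates at 25 uM, then concentration-response up to 50 uM for chemicals reaching threshold; DMSO baseline.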

Sequence of Retinoic acid receptor RXR-alpha (Homo sapiens) (P19793 whole entry, looked up, the tested form may be a part): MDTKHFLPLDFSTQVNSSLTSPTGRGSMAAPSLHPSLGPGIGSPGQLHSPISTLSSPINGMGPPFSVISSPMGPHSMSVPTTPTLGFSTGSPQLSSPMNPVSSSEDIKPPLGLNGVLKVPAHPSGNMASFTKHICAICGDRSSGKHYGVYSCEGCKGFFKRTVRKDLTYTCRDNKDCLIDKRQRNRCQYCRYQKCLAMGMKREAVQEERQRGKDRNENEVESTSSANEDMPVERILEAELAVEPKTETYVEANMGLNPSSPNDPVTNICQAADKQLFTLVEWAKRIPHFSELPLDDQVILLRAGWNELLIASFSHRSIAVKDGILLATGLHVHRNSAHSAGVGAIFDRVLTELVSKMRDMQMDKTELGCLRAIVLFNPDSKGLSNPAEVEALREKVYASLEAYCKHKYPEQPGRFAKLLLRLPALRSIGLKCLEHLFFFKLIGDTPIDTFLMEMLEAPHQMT
Sequence of human Peroxisome Proliferator-activated Receptor alpha (PPARa), PPARA (gene 5465) (Q07869 whole entry, looked up, the tested form may be a part): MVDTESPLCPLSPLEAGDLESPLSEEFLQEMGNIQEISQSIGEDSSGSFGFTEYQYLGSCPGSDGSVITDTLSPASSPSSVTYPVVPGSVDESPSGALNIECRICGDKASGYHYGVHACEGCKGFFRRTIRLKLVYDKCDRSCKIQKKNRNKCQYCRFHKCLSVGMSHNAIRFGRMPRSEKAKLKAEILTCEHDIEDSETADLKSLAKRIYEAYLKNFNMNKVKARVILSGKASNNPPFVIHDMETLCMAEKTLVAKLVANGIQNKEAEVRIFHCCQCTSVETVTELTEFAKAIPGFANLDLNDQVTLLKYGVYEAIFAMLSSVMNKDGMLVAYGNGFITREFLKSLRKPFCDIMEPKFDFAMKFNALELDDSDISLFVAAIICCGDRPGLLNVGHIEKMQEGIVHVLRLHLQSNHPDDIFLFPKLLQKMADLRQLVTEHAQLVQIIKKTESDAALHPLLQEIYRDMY
Sequence of Peroxisome proliferator-activated receptor gamma (Homo sapiens) (P37231 whole entry, looked up, the tested form may be a part): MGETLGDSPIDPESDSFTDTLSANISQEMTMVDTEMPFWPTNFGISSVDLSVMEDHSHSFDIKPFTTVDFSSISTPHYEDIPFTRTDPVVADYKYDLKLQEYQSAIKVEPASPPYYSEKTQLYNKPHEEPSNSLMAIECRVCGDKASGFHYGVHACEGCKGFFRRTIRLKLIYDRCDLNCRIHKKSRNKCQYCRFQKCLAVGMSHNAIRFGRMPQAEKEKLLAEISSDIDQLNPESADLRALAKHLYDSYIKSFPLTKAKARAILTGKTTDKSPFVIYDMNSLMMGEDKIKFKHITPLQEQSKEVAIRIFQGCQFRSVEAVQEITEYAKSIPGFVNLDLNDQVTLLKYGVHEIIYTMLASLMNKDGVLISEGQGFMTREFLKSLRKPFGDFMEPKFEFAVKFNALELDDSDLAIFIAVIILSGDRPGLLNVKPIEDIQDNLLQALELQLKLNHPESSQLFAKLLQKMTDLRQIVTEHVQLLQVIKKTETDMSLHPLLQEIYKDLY
Sequence of human Peripheral-type Benzodiazepine Receptor (PBR), TSPO (gene 706) (P30536 whole entry, looked up): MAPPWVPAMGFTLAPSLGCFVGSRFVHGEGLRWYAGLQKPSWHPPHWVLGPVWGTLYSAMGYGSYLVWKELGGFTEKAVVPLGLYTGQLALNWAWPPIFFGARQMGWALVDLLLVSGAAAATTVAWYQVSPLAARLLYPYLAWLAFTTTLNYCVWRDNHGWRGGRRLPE
Sequence of Oxysterols receptor LXR-beta (Homo sapiens) (P55055 whole entry, looked up, the tested form may be a part): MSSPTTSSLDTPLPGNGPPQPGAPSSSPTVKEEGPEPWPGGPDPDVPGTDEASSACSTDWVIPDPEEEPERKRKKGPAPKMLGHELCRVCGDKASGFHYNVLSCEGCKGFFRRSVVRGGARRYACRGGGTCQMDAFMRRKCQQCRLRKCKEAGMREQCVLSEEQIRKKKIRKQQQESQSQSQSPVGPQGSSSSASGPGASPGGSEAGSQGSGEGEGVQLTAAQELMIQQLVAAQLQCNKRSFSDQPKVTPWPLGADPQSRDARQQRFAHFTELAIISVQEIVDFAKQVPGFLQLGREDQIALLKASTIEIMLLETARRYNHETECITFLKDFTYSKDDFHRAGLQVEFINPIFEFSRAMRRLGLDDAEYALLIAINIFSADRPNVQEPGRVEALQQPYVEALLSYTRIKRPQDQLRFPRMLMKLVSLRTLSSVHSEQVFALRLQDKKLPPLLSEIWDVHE
Sequence of Estrogen receptor beta (Homo sapiens) (Q92731 whole entry, looked up, the tested form may be a part): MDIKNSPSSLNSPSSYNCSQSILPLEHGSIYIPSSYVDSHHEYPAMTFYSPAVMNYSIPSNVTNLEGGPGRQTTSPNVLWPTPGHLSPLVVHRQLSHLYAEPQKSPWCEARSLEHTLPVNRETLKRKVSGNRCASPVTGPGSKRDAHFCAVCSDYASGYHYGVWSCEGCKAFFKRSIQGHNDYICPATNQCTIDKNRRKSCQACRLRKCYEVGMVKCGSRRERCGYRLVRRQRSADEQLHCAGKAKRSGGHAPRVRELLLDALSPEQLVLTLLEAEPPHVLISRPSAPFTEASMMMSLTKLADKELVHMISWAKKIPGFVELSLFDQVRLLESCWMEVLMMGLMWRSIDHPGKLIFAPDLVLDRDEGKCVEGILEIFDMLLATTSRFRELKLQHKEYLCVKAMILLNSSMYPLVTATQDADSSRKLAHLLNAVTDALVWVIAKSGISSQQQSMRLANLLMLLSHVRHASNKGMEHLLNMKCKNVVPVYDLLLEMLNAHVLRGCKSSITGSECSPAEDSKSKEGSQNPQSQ
Sequence of human Dopamine Transporter (DAT), SLC6A3 (gene 6531) (Q01959 whole entry, looked up): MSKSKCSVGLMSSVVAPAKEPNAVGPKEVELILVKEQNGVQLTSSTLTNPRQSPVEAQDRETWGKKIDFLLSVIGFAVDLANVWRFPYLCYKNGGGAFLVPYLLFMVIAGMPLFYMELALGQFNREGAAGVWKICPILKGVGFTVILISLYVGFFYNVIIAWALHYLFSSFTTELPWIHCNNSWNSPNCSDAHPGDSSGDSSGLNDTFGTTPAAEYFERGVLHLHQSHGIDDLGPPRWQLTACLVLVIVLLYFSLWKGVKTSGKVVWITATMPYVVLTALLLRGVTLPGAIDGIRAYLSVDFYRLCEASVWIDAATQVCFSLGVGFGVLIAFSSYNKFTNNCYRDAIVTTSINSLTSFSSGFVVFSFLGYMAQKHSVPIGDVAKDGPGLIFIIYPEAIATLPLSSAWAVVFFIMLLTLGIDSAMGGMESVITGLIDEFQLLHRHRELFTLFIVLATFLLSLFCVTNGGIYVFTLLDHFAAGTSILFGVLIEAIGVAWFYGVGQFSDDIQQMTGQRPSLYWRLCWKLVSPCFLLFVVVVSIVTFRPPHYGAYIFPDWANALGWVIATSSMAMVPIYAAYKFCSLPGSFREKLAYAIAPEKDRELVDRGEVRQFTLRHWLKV
Sequence of human Retinoic Acid Receptor gamma (RARg), RARG (gene 5916) (P13631 whole entry, looked up, the tested form may be a part): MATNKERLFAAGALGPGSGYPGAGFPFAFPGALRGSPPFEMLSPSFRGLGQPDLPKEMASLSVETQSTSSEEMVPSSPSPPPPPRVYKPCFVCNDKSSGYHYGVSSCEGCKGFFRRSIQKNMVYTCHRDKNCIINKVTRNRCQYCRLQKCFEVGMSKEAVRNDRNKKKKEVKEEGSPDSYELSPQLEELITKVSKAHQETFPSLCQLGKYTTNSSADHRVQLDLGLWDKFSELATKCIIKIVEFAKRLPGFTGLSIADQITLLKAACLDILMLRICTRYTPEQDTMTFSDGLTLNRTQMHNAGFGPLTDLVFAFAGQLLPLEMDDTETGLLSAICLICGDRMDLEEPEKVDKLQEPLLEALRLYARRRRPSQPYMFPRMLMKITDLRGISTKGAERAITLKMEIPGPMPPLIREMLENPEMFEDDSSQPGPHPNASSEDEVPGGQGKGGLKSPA
Sequence of Oxysterols receptor LXR-alpha (Homo sapiens) (Q13133 whole entry, looked up, the tested form may be a part): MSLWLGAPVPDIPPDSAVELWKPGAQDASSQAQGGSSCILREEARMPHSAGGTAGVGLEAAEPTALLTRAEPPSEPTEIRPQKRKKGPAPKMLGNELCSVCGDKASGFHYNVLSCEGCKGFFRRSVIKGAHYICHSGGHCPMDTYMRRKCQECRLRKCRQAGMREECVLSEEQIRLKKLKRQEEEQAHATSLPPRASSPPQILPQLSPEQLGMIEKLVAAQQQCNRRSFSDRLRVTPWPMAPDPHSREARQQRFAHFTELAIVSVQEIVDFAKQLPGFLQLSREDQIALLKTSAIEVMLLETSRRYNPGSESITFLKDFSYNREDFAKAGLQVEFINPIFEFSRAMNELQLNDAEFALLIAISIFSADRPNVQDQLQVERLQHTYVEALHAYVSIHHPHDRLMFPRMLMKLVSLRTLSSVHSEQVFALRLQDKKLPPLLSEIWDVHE

In the case of `C[C@]12CC[C@H]3[C@@H](CC[C@@]45O[C@@H]4C(O)=C(C#N)C[C@]35C)[C@@H]1CC[C@@H]2O`, the call in [1] and in [2] was inactive.
As for `CC(C)(c1cc(Cl)c(O)c(Cl)c1)c1cc(Cl)c(O)c(Cl)c1`, the outcome in test [3], in test [4], in [5], in test [8], in test [9] and in test [10] was inactive. Also, the compound was classed as inactive in test [11]. Moreover, the AC50 in [6] is 74.7 µM (active); in test [7], 78.1 µM (active).
As for `O=C=Nc1ccccc1`, the compound was called inactive in test [5], in [7], in test [8], in [9], in test [10] and in [11]. The result in [12] was inactive.
For the compound `CN(N=O)c1ccccc1`, the compound was called inactive in test [2].
`CC(C)C#N`: the outcome in [13], in test [1], in test [14], in test [15], in test [8] and in [9] was inactive. Besides, the compound was called inactive in test [10] and in test [11].
Regarding `C=CCN(CC=C)C(=O)C(Cl)Cl`, the call in test [3], in test [5], in test [7], in [8], in test [9] and in test [10] was inactive.
For `CCc1cccc(C)c1N(C(=O)CCl)[C@@H](C)COC`, in test [16], the AC50 is 2.89 µM (active). In addition, the call in test [3], in test [5], in test [6], in test [8], in test [9] and in test [10] was inactive. In addition, the compound was classed as inactive in test [11] and in [12].
As to `CCc1cc(C)cc(CC)c1-c1c(OC(=O)C(C)(C)C)n2n(c1=O)CCOCC2`, the outcome in test [16] was inactive.
`CC(C)C(=O)Cl`: the call in [14] and in [17] was inactive.
For the compound `COC(=O)COc1ccc(Cl)cc1Cl`, in test [13], the result was inactive. For the same compound, in [16], the AC50 is 14.9 µM (active).
In the case of `C[N+](C)=CCl`, the call in test [13] was inactive.
In the case of `CC1CCCC1.[C-]#[O+].[C-]#[O+].[C-]#[O+].[Mn]`, the result in test [14], in test [15], in [6], in test [7], in test [8] and in test [9] was inactive. Also, in test [10], the compound was called inactive.
On to `Clc1ccc(-c2ccccc2)cc1`, for which the compound was classed as inactive in [17], in [4] and in [12].
As to `CC(C)c1ccc(O)cc1`, the outcome in test [2], in test [14], in test [7], in test [8], in test [9] and in test [10] was inactive. Besides, in test [11], the outcome was inactive. In addition, the AC50 in [3] is 57.9 µM (active); in [5] it was 50 µM (active).
